From ChEMBL document CHEMBL4808148, “HDAC6 screening dataset using tau-based substrate in an enzymatic assay yields selective inhibitors and activators” (2021) come the findings set out here.

The target of this assay is T1, Protein deacetylase HDAC6 (Homo sapiens) (UniProt Q9UBN7).
T1 sequence (whole entry): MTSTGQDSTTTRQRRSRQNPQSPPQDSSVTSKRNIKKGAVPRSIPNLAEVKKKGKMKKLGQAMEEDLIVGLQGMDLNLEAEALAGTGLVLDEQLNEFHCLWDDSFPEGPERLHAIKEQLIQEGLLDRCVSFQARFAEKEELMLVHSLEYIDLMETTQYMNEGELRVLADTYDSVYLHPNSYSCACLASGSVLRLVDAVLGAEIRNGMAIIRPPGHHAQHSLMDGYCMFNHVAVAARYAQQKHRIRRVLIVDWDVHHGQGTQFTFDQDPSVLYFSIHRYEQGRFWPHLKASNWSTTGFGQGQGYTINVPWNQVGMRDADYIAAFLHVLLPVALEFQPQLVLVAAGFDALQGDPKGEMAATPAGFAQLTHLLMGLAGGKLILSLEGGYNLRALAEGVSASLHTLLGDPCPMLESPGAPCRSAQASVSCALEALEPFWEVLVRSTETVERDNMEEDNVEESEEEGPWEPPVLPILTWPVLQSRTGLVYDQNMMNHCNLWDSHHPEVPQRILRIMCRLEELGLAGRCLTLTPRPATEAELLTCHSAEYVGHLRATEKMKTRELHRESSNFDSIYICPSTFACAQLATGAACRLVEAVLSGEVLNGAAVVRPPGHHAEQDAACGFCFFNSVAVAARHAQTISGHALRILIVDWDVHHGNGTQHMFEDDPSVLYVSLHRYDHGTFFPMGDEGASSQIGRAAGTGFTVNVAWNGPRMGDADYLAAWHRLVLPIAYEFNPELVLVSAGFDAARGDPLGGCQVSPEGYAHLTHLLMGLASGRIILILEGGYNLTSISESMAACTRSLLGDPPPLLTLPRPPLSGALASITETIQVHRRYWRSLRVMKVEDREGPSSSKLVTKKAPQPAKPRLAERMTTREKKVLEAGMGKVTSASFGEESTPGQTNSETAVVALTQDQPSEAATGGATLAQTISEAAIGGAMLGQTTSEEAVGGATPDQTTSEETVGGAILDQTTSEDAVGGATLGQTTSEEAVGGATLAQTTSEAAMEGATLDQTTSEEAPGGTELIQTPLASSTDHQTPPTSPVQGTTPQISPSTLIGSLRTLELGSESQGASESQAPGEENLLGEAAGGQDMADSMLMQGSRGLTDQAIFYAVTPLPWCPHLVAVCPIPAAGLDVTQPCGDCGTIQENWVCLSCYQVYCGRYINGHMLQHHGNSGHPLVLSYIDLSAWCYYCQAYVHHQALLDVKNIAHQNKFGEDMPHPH
The conditions noted are these: at 10 µM.

The structures appear in SMILES notation. The whole screen tested about 5,600 compounds, of which about 390 (7%) showed an effect of 50% or more. What follows is part of a selection rich in strong results, with near analogues and random picks from the rest.

The inhibition is the change of the read-out against control, counted positive when it falls.

Regarding `CC(C)(C)c1ccc(-c2nc3c(N4CCN(Cc5ccc6nccnc6c5)CC4)cccc3[nH]2)cc1`, the inhibition worked out at 110%. Consider `OC[C@H]1O[C@@H](Oc2cc(O)cc(/C=C/c3ccc(O)cc3)c2)[C@H](O)[C@@H](O)[C@@H]1O`, for which the inhibition was found to be 31.5%. For `O=S(=O)(N[C@H]1CC[C@@](c2cc(F)ccc2F)(S(=O)(=O)c2ccc(Cl)cc2)CC1)C(F)(F)F`, the inhibition is 19.5%.

Consider `COC(=O)Nc1ccc2[nH]cc(CCNC(C)=O)c2c1`, for which the inhibition is 44.5%. On to `Nc1nc2ccc(OC(F)(F)F)cc2s1`, for which the inhibition was 72.9%. The same measure for `CCCc1ncc(C[n+]2ccccc2C)c(N)n1`: -5.17%; for `CCCCc1nn(-c2ccccc2C(F)(F)F)c(=O)n1Cc1ccc(-c2ccccc2S(=O)(=O)NC(=O)c2sccc2C)cc1`: 30.6%. For `Cc1c(CC(C)(C)C(=O)O)n(Cc2ccc(Cl)cc2)c2ccc(F)cc12`, the inhibition is 3.54%. To `CCC(=O)NC[C@@H]1C[C@H]1c1cccc2c1CCO2` belongs -8.79%; to `O=C(OCCOCCO)c1ccccc1Nc1cccc(C(F)(F)F)c1`, 46.4%. On to `O=C(NO)c1ccc(O)c(O)c1`, for which the inhibition came to 87.6%. As for `CN(CC[C@@H](Oc1ccc(-c2ccccc2)cc1)c1ccc(F)cc1)CC(=O)O`, the inhibition is -3.28%. For the compound `O=C(/C=C/C=C/c1ccc2c(c1)OCO2)N1CCCCC1`, the inhibition was 115%. For the compound `C/C(=N\N=C(/S)N/N=C(\S)Nc1ccccc1Cl)c1ccccn1`, the inhibition was 41.4%. For `COc1cccc(CCc2ccccc2OCC[C@@H]2C[C@@H](O)CN2C)c1`, the inhibition turned out to be 12.1%. To `CCCCCCCCCCCC(=O)N(CCO)CCO` belongs 14.4%. `O=C(CN1CCN(Cc2ccc3c(c2)OCO3)CC1)N1c2ccccc2Sc2ccccc21`: the inhibition was 8.76%. For `COc1ccc(C(=O)N2CCCc3cc(C4=NNC(=O)SC4C)ccc32)cc1OC` (configuration not stated), the inhibition was 7.12%. As for `O=C(Nc1ccc(Cl)cc1)Nc1cccc(-c2cccc(N3CCCC3)n2)c1`, the inhibition is 20.6%.

Consider `O=C(O)C1(c2ccc(-c3ccc(Cl)c(Cl)c3)c(F)c2)CC1`, for which the inhibition amounted to 33.4%. As for `CCCCOC(=O)c1cc2c(cn1)[nH]c1ccccc12`, the inhibition stood at 78.3%. To `O=C(c1ccc(OCCN2CCCCC2)cc1)c1c(-c2ccc(O)cc2)sc2cc(O)ccc12` belongs 38.5%. Regarding `C=CC(=O)c1ccc2ccccc2c1`, the inhibition was determined as 20.7%.

Take `COc1cc(N)c(Cl)cc1C(=O)CCC1CCN(CCNS(C)(=O)=O)CC1`: the inhibition came out at -6.48%. With `CSC[C@H](N)C(=O)O`, the inhibition came out at 15.3%. `COc1cc2c(cc1OC)-c1cc3nc4ccccc4nc3n1C(C)(C)C2`: the inhibition is 19.3%. The same measure for `COc1cc(OC)c2c(=O)[nH]c(-c3cc(C)c(OCCO)c(C)c3)nc2c1`: 80.1%.

As to `O=C(O)C1=CCNCC1`, the inhibition was 5.63%.

For `Cc1nc(-c2ccc(OCC(C)C)c(C#N)c2)sc1C(=O)O`, the inhibition is 94.2%. Take `CC(O)(C(=O)Nc1ccc(S(=O)(=O)c2ccccc2)cc1)C(F)(F)F` (configuration not stated): the inhibition was 8.38%. `CC1=NN(c2ccccc2)C(=O)C1`: the inhibition is -9.97%. On to `O=C(Nc1ccc(O)cc1)c1ccccc1O`, for which the inhibition is 85.3%.

As to `CONC(=N)c1ccc(-c2ccc(-c3ccc(C(=N)NOC)cc3)o2)cc1`, the inhibition is 28.6%. Regarding `CCn1c(-c2nonc2N)nc2cnc(Oc3cccc(NC(=O)c4ccc(OCCN5CCOCC5)cc4)c3)cc21`, the inhibition is 7.09%. To `CC(C)=CCC[C@](C)(O)[C@@H]1CC=C(C)CC1` belongs 18.6%; to `O=C(O)c1cc(O)c2c3nc4ccccc4oc-3cc(=O)c2n1`, 5.48%.

As for `CCc1cc2c(cc1CC)CC(NC[C@H](O)c1ccc(O)c3[nH]c(=O)ccc13)C2`, the inhibition came to 15.6%. To `Cc1ccc(NC2=CC(=O)c3sc(C)nc3C2=O)cc1` belongs 53.2%.

With `CCCCOc1ccc(C(=O)CCN2CCCCC2)cc1`, the inhibition came to 4.77%.

Regarding `Nc1ncnc2c1c(COc1cccc(Cl)c1)nn2C1CCOCC1`, the inhibition amounted to -8.17%. Turning to `Nc1ccc(C(=O)Oc2ccccc2)c(O)c1`, the inhibition was determined as 108%. Consider `CCOC1O[C@H]([C@@H](COCc2ccccc2)OCc2ccccc2)[C@H](OCc2ccccc2)[C@H]1O` (some centres not stated), for which the inhibition is 29.1%. To `COc1ccc(C(=O)c2ccc(C)cc2)c(O)c1` belongs 50.7%. `COC(=O)/C=C/c1cc(O)ccc1O`: the inhibition turned out to be 28.1%. Regarding `O=C(O)c1cc(-c2ccccc2)nc2ccccc12`, the inhibition was 16.3%.

Regarding `NS(=O)(=O)c1cc2c(cc1Cl)NCNS2(=O)=O`, the inhibition was -9.26%.

Consider `CN(C)CC/C=C1\c2ccccc2CSc2ccccc21`, for which the inhibition turned out to be 33.1%.

On to `Cc1ccc(N2CCN(CCC3NC(=O)c4ccccc43)CC2)cc1C` (configuration not stated), for which the inhibition was determined as 0.62%. To `c1ccc2sc(SN3CCOCC3)nc2c1` belongs 58.2%; to `COc1cc2c(cc1OC)C(c1ccc(N)cc1)=NNC(=O)C2`, -3.23%. Turning to `Cc1cc(O)c2c(=O)c3c(O)cc(O)c4c5c(O)cc(O)c6c(=O)c7c(O)cc(C)c8c1c2c(c34)c(c78)c65`, the inhibition is 85%. To `COc1cc(C=O)ccc1O` belongs -4.44%.
